APE1 inh = inhibitors of human APE1 endonuclease; recombinant APE1, TAMRA/BHQ-2 abasic DNA cleavage fluorescence; Potency, µM (doses to about 65.8 µM), for the others: top-dose activity change, negative = inhibition, usual class: inhibitors; 350,000 compounds, 0.35% hits;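 also: plate controls were vehicle for no effect and reference inhibitor for full effect; nearly all actives have a fitted effect of over 55% in size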
Target sequence (P27695 whole entry, looked up): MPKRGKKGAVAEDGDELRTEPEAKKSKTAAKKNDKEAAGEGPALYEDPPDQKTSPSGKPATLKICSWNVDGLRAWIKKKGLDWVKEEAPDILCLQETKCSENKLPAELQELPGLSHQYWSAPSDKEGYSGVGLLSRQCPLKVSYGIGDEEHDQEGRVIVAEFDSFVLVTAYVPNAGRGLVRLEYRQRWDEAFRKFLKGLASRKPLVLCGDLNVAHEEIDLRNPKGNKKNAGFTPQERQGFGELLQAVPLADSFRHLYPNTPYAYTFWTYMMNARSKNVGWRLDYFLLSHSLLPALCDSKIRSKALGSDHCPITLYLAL
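Quantitative HTS: incision of a TAMRA/BHQ-2 double-stranded substrate bearing a tetrahydrofuran abasic site by 0.75 nM APE1 raises fluorescence. Substrate 50 nM final, added after 15 min compound preincubation at room temperature; progress as third-minus-first kinetic read difference.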
L3MBTL1 block = blocks human L3MBTL1; AlphaScreen L3MBTL1–H3K9me1 peptide binding; Potency, µM (doses to about 57.1 µM), without a hit: top-dose activity, negative = inhibition, actives largely listed as inhibitors; 230,000 compounds, 0.66% hits; AID 485360; also: nearly all actives have a fitted effect of over 60% in size
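L3MBTL1 50 nM + b-AHA-H3(1-15)K9me1 75 nM, 30 min RT; compound added, 30 min RT; streptavidin donor/Ni-chelate acceptor beads 10 ug/mL each final, 30 min RT dark; AlphaScreen read.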
KDM4E inh = blocks human JMJD2E demethylase activity. Potency, µM (series often up to 57.1 µM), without a hit: top-dose activity change, negative = inhibition, usual class: inhibitors. 230,000 compounds, 1.6% hits. B2RXH2. JMJD2E catalytic domain, FDH-coupled NADH fluorescence (FDH is formaldehyde dehydrogenase);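 also: 0% = wells with enzyme and -100% = buffer wells without enzyme; nearly all actives have a fitted effect of over 50% in size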
Target sequence (B2RXH2 1-337 limits assumed): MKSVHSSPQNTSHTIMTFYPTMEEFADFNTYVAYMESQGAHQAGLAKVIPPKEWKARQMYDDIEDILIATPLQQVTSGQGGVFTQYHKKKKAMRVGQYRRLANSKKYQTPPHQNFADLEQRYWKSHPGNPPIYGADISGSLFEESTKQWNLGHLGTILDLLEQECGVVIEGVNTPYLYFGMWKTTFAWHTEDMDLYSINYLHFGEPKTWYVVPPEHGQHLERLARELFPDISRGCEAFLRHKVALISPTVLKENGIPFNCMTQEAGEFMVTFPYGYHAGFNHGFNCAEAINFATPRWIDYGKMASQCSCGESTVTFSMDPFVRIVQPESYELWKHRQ
BLM inh = blocks DNA unwinding by human BLM helicase. P54132. recombinant BLM DNA unwinding, fluorescence dequenching. Potency, µM (doses to about 56.1 µM), inactives show at the highest dose activity change, negative = inhibition, hits mostly inhibitors. 350,000 compounds, 0.2% hits. AID 2528;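 also: plate controls were vehicle for no effect and no enzyme for full effect; nearly all actives have a fitted effect of over 35% in size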
RECQ1 inh-1 = blocks DNA unwinding by human RECQ1; P46063; Potency, µM (highest dose often 57.3 µM), for inactives: at the highest dose activity, negative = inhibition, most hits filed as inhibitors; 240,000 compounds, 0.54% hits; RECQ1 DNA unwinding, red fluorescence kinetic read; AID 2549;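 also: plate controls were vehicle for no effect and no enzyme for full effect; nearly all actives have a fitted effect of over 30% in size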
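50 nM RECQ1T1 preincubated 15 min with compound in Tris pH 8.0 buffer with MgCl2, DTT, Tween-20 and 2.5 ug/ml poly(dI-dC); started with 200 nM TAMRA/BHQ-2 forked duplex and 2 mM ATP. Unwinding read as fluorescence (525/598 nm), two reads 2 h apart.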
RECQ1 conf = confirmation of human RECQ1 helicase inhibitors; Potency, µM (series often up to 229 µM), for the others: at the highest dose activity change, negative = inhibition, usual class: inhibitors; shares compounds with RECQ1 inh-1; 610 compounds, 28% hits; RECQ1 helicase DNA unwinding, fluorescence; also: nearly all actives have a fitted effect of over 45% in size
RECQ1 ADP FP = counter-screen for RECQ1 inhibitors: ADP displacement | ADP fluorescence polarization displacement counterscreen | shares compounds with RECQ1 inh-1 | Potency, µM (top dose mostly 228 µM), inactives show at the highest dose activity change, negative = inhibition, usual class: inhibitors | 530 compounds, 27% hits | AID 2711; also: nearly all actives have a fitted effect of over 45% in size
RECQ1 inh-2 = confirmation of human RECQ1 helicase inhibitors | shares compounds with RECQ1 inh-1 | recombinant RECQ1 DNA unwinding, red fluorescence | Potency, µM (top dose mostly 119 µM), for inactives: at the top dose activity, negative = inhibition, hits mostly inhibitors | 1,100 compounds, 15% hits | AID 504841; also: nearly all actives have a fitted effect of over 50% in size
* marks the source's active call; other numbers are inactive results; [ ] = another dose, or the depositor's remark. This is one part of a sample in which hits are shown more often than they occur. Unless noted, calls follow the shape of the dose curve; as a rule, active = well fitted curve in the direction sought with a large enough effect; inconclusive = small, poorly fitted or top-dose-only effect, or another doubt; inactive = no such curve, though single readings can be large; an effect the other way counts as inactive or inconclusive. Unless noted, % is scaled to controls: 0 for no effect and ±100 for the full control effect; potency is read from the fitted curve at half-maximal effect.

Oc1c(C=Nc2ccccc2)sc2ccccc12 was read as APE1 inh 5%, L3MBTL1 block 6%, KDM4E inh inconclusive, BLM inh -6% and RECQ1 inh-1 -11%.
`O=C1CSC(=S)N1c1cccnc1` gave APE1 inh 6%, L3MBTL1 block -3%, KDM4E inh -19%, BLM inh -5%, RECQ1 inh-1 32µM* and RECQ1 inh-2 -2%.
COc1ccc(NC(=O)c2ccc(=O)[nH]c2)cc1S(=O)(=O)N1CCOCC1 was read as APE1 inh -13% and L3MBTL1 block -7%.
For CCOc1cccc(=O)c2c(C)n(-c3ccc(C(=O)O)cc3)c(C)c12 the results were APE1 inh inconclusive, L3MBTL1 block inconclusive, KDM4E inh inconclusive, BLM inh 33%, RECQ1 inh-1 inconclusive and RECQ1 inh-2 inconclusive.
`Cc1cc(/C=C2\SC(=S)NC2=O)c(C)n1-c1ccccc1` gave APE1 inh 0%, L3MBTL1 block -1%, KDM4E inh -25%, BLM inh -21% and RECQ1 inh-1 -8%.
For CCNc1ncc2nc(-c3ccc(F)cc3)c(=O)n(CCc3ccccc3)c2n1 the results were APE1 inh 0%, BLM inh -12%, RECQ1 inh-1 28µM* and RECQ1 inh-2 79µM*.
CC(C)c1ccccc1OCCCN1CCCC1 was read as APE1 inh 7%, L3MBTL1 block inconclusive and BLM inh 3%.
For O=C(Nc1ccc2c(c1)OCCO2)c1cccc(S(=O)(=O)N2CCCCC2)c1 the results were APE1 inh -3%, KDM4E inh 2%, BLM inh -14% and RECQ1 inh-1 inactive.
`CCOC(=O)C(Oc1ccc2c(-c3ccccc3)cc(=O)oc2c1)c1ccccc1` (centres undefined) gave APE1 inh -1%, L3MBTL1 block 9%, KDM4E inh inconclusive, BLM inh -6%, RECQ1 inh-1 inconclusive and RECQ1 inh-2 -17%.
For O=C(NCc1ccc(Cl)cc1)c1ccc2oc(=O)n(Cc3ccccc3)c2c1 the results were BLM inh -3%.
CCc1nnc(NC(=O)c2cc(-c3ccco3)nc3ccccc23)s1 was read as APE1 inh inconclusive, L3MBTL1 block inconclusive, KDM4E inh inconclusive, BLM inh -20%, RECQ1 inh-1 inconclusive and RECQ1 inh-2 inconclusive.
For COC(=O)[C@H](C)NC(=O)NCCC1=CCCCC1 the results were APE1 inh -3%, L3MBTL1 block -13%, KDM4E inh 3%, BLM inh 2% and RECQ1 inh-1 inactive.
CC1(C)CC(=O)C2=C(C1)OC(N)=C(C#N)C2C1C=CCCC1 (centres undefined) was read as APE1 inh 5%, L3MBTL1 block -5%[11.4 µM], KDM4E inh 2%, BLM inh 3% and RECQ1 inh-1 -2%.
For O=C(O)c1cc(Nc2nc(N3CCOCC3)nc(N3CCOCC3)n2)ccc1Cl the results were APE1 inh -3%, L3MBTL1 block -1%, KDM4E inh 0%, BLM inh 3% and RECQ1 inh-1 -2%.
For COC(=O)c1c(NC(=O)COC(=O)c2ccccc2O)sc2c1CCCCC2 the results were APE1 inh 6%, L3MBTL1 block 37%, KDM4E inh inconclusive, BLM inh 0% and RECQ1 inh-1 -2%.
Screening CC(C)[C@H](NS(=O)(=O)c1ccc2c(c1)OCCO2)C(=O)OCC(=O)Nc1cc(Cl)ccc1Cl returned APE1 inh 10%, L3MBTL1 block -2%, KDM4E inh 1%, BLM inh -6%, RECQ1 inh-1 50µM* and RECQ1 inh-2 -16%.
`O=[N+]([O-])c1ccc(Sc2cccc[n+]2[O-])c2nonc12` gave APE1 inh inconclusive, L3MBTL1 block inconclusive, KDM4E inh 57%, BLM inh inconclusive, RECQ1 inh-1 inconclusive and RECQ1 inh-2 25µM*.
Screening COc1cc(/C=C2\Oc3cc(O)ccc3C2=O)ccc1O returned APE1 inh -7%, KDM4E inh inconclusive, BLM inh -9%, RECQ1 inh-1 inconclusive and RECQ1 inh-2 79µM*.
For COc1ccc(S(=O)(=O)N2CCc3ccccc3C2)cc1OC the results were APE1 inh -6%, L3MBTL1 block -9%, KDM4E inh 11%, BLM inh -2% and RECQ1 inh-1 -2%.
`O=C1C(=Cc2ccco2)C(=O)c2ccccc21` gave APE1 inh inconclusive, L3MBTL1 block inconclusive, KDM4E inh -24%, BLM inh -1% and RECQ1 inh-1 -30%.
`O=C(CSc1ncnc2scc(-c3ccccc3)c12)N1CCN(Cc2ccc3c(c2)OCO3)CC1` gave APE1 inh 0%, L3MBTL1 block inconclusive, KDM4E inh 1%, BLM inh -17%, RECQ1 inh-1 13µM*, RECQ1 conf inconclusive and RECQ1 inh-2 -24%.
N=C1S/C(=C\c2ccc(-c3ccccc3C(=O)O)o2)C(=O)N1c1ccc2c(c1)OCO2 was read as APE1 inh inconclusive, KDM4E inh 5.6µM*, BLM inh -20%, RECQ1 inh-1 -2%, RECQ1 conf inconclusive and RECQ1 ADP FP inconclusive.
For Oc1ccccc1-c1nnc(SCCN2CCOCC2)n1Cc1ccccc1 the results were APE1 inh -1%, L3MBTL1 block -10%, KDM4E inh inconclusive, BLM inh 0%, RECQ1 inh-1 1.6µM*, RECQ1 conf 8%[114 µM], RECQ1 ADP FP -10%[91.9 µM] and RECQ1 inh-2 inconclusive.
`Cc1cc(C)nc(SCc2nnc(SCC(=O)Nc3nc(-c4ccccc4)cs3)n2C)n1` gave APE1 inh -2%, L3MBTL1 block -1%, KDM4E inh 0%, BLM inh 5% and RECQ1 inh-1 -4%.

Screening results from PubChem BioAssay.
